According to PubChem BioAssay (Tox21):
Records with an inconclusive call do not appear. The source made the active and inactive calls. Unless noted, calls follow the shape of the full dose curve.

Legend:
[1] = Nuclear factor erythroid 2-related factor 2/antioxidant responsive element (Nrf2/ARE) small molecule agonists: qHTS cell viability counter screen in human keratinocytes (AID 1919968; active = well fitted cell-killing curve with a large enough effect in the repeat runs; also: nearly all actives have a fitted effect of over 55% in size)
Method in brief: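 After a 5 h attachment period, ARE-reporter keratinocytes were dosed with compounds in DMSO and then cultured 23 h at 37 C. Cell viability came from CellTiter-Fluor signal read after a further 1 h.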

[2] = Nuclear factor erythroid 2-related factor 2/antioxidant responsive element (Nrf2/ARE) small molecule agonists: luciferase reporter gene qHTS assay in human keratinocytes (AID 1919969); also: nearly all actives have a fitted effect of over 35% in size
[3] = molecular target: Gonadotropin-releasing hormone receptor (Homo sapiens) (UniProt P30968); assay: Human gonadotropin-releasing hormone receptor (GnRHR) small molecule agonists, calcium flux assay in GnRHR-HEK293 cells (AID 1920063); also: nearly all actives have a fitted effect of over 35% in size
Method in brief: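 We seeded human GnRHR-expressing HEK293 cells for 18 hours, loaded them with calcium dye for an hour at 37 C, added test compounds, and recorded fluorescence intensity kinetically for three minutes.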

[4] = p53 small molecule agonists, cell-based qHTS assay with human liver microsomes (AID 1963577)
Method in brief: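 p53RE-bla reporter cells were pre-incubated 5 h at 37 C, then treated with compounds plus human liver microsomes (0.5 mg/mL final) and NADPH (0.5 mg/mL final) for 16 h at 37 C. Beta-lactamase activity was read by LiveBLAzer fluorescence after 2 h at room temperature.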

[5] = p53 small molecule agonists, cell-based qHTS assay with rat liver microsomes: qHTS cell viability counter screen (AID 1963580); also: nearly all actives have a fitted effect of over 45% in size
Method in brief: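 HCT-116 p53RE-bla, 4,000 cells/well, 5 h pre-incubation; cpd + rat liver microsomes 0.5 mg/mL + NADPH 0.5 mg/mL (final); 16 h, 37 C; CellTiter-Glo, 30 min RT; luminescence.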

[6] = p53 small molecule agonists, cell-based qHTS assay: qHTS cell viability counter screen (AID 1963581); also: nearly all actives have a fitted effect of over 45% in size
Method in brief: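 Following 5 h attachment, HCT-116 p53RE-bla cells took up compound for 16 h at 37 C; the reporter was read with B/G FRET substrate (2 h RT), and viability then via CellTiter-Glo ATP luminescence.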

[7] = p53 small molecule agonists, cell-based qHTS assay (AID 1963582; active = well fitted activation curve with a large enough effect in the signal ratio in the repeat runs, not every such curve was filed as active; the % refers to the signal ratio)
Method in brief: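 In this cell-based concentration-response screen, a p53 response element drives beta-lactamase; cells received DMSO-borne compounds after 5 h culture and were incubated a further 16 h before FRET substrate development.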

[8] = molecular target: 5-hydroxytryptamine receptor 2A (Homo sapiens) (UniProt P28223); assay: 5-hydroxytryptamine receptor 2A (HTR2A) small molecule antagonists, cell-based qHTS assay (AID 1963586); also: nearly all actives have a fitted effect of over 45% in size; also: potency is read from the fitted curve at half-maximal effect
Method in brief: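 Antagonist-mode intracellular calcium assay: DOI (4 nM) added after 5 min compound pre-incubation at room temperature to dye-loaded HTR2A-CHO cells. Fluorescence followed for 3 min, sampled every second.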

[9] = molecular target: 5-hydroxytryptamine receptor 2A (Homo sapiens) (UniProt P28223); assay: 5-hydroxytryptamine receptor 2A (HTR2A) small molecule agonists, cell-based qHTS assay (AID 1963587); also: nearly all actives have a fitted effect of over 30% in size
Method in brief: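 Kinetic calcium-flux fluorescence (2 min, 1 sec intervals) after compound addition in agonist mode. HTR2A-CHO cells were cultured 18 h, then dye-loaded 1 h at 37 C.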

[10] = molecular target: Muscarinic acetylcholine receptor M1 (Homo sapiens) (UniProt P11229); assay: Cholinergic receptor muscarinic 1 (CHRM1) small molecule antagonists, cell-based qHTS assay (AID 1963588); also: nearly all actives have a fitted effect of over 40% in size; also: potency is read from the fitted curve at half-maximal effect
Method in brief: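 CHRM1-CHO calcium-flux assay, antagonist mode. Cells were seeded 18 h, dye-loaded 1 h at 37 C and given compound for 5 min at RT, then acetylcholine was added at 50nM. FDSS fluorescence was read 3 min; 15 concentrations, three runs.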

[11] = molecular target: Muscarinic acetylcholine receptor M1 (Homo sapiens) (UniProt P11229); assay: Cholinergic receptor muscarinic 1 (CHRM1) small molecule agonists, cell-based qHTS assay (AID 1963589); also: nearly all actives have a fitted effect of over 35% in size
Method in brief: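 Measures agonist-induced intracellular calcium rise. Stable human CHRM1 CHO line, 1 h dye load at 37 C, compounds from DMSO, kinetic fluorescence read.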

[12] = cAMP Responsive Elements (CRE) small molecule agonists, cell-based qHTS assay (AID 1963590)
Method in brief: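 A CRE-responsive beta-lactamase reporter in HEK 293T cells was used. Treatment ran 3 h at 37 C; detection used LiveBLAzer B/G FRET substrate for 2 h at room temperature.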

[13] = cAMP Responsive Elements (CRE) small molecule antagonists, cell-based qHTS assay (AID 1963591; active = well fitted inhibition curve with a large enough effect in the signal ratio in the repeat runs, not every such curve was filed as active; the % refers to the signal ratio)
Method in brief: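 HEK293T cells carrying a CRE-driven beta-lactamase reporter receive compound and NKH477 (0.25 uM final) for 3 h. Fluorescence from LiveBLAzer B/G FRET substrate is read after 2 h at room temperature.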

[14] = molecular target: Beta-2 adrenergic receptor (Homo sapiens) (UniProt P07550); assay: Adrenergic beta2 receptor (ADRB2) small molecule antagonists, cell-based qHTS assay (AID 1963592); also: series mostly up to about 92 µM; nearly all actives have a fitted effect of over 50% in size
Method in brief: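 Cells (CHO, stable ADRB2 overexpression) incubated 18-20hr at 37C; compounds added from DMSO; agonist mix (1nM isoproterenol, 100uM IBMX, 25uM Ro-20-1724) added; 0.5hr RT; d2-cAMP and anti-cAMP-cryptate added; 1hr RT; 665/615 nm read.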

[15] = molecular target: D(2) dopamine receptor (Homo sapiens) (UniProt P14416); assay: Dopamine D2 receptor (DRD2) small molecule agonists, cell-based qHTS assay (AID 1963594); also: nearly all actives have a fitted effect of over 35% in size
Method in brief: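 cAMP accumulation in DRD2-HEK293 cells measured by HTRF after 1 h detection; compounds added 10 min before NKH477 (200nM […]) forskolin-analogue stimulation, 30 min at room temperature, with Ro20-1724 present at 0.1 mM final.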

[16] = molecular target: D(2) dopamine receptor (Homo sapiens) (UniProt P14416); assay: Dopamine D2 receptor (DRD2) small molecule antagonists, cell-based qHTS assay (AID 1963595; active = well fitted inhibition curve with a large enough effect in the signal ratio in the repeat runs, with a control signal flat; the % refers to the signal ratio; also: potency is read from the fitted curve at half-maximal effect)
Method in brief: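 Antagonist mode in DRD2-HEK293 cells: after compound addition with 0.1 mM Ro20-1724, cells received quinpirole (12 nM) and NKH477 (200 nM) for 30 min at room temperature; HTRF cAMP read after 1 h detection.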

[17] = p53 small molecule agonists, cell-based qHTS assay with rat liver microsomes (AID 1963578)
Method in brief: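 p53RE-bla cells were exposed to compounds together with rat liver microsomes (0.5 mg/mL final) and NADPH (0.5 mg/mL final) for 16 h at 37 C, then read by LiveBLAzer beta-lactamase fluorescence after 2 h at room temperature.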

[18] = molecular target: Beta-2 adrenergic receptor (Homo sapiens) (UniProt P07550); assay: Adrenergic beta2 receptor (ADRB2) small molecule agonists, cell-based qHTS assay (AID 1963593);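 also: CHO cells stably overexpressing human ADRB2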
Method in brief: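 CHO cells stably over-expressing ADRB2 were plated overnight at 37C, then dosed with compounds plus a stimulation mix containing 100uM IBMX and 25uM Ro-20-1724 for 0.5hr at room temperature. cAMP was measured by HTRF competition, 1hr.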

[19] = p53 small molecule agonists, cell-based qHTS assay with human liver microsomes: qHTS cell viability counter screen (AID 1963579); also: nearly all actives have a fitted effect of over 45% in size
Method in brief: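 p53RE-bla cells (4,000/well) were pre-incubated 5 h at 37 C, then given compounds in DMSO plus human liver microsomes (0.5 mg/mL final) and NADPH (0.5 mg/mL final) for 16 h at 37 C. Viability was read by CellTiter-Glo luminescence.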
% is scaled to controls: 0 for no effect and ±100 for the full control effect.

Chain of Gonadotropin-releasing hormone receptor (Homo sapiens) (P30968 whole entry, looked up): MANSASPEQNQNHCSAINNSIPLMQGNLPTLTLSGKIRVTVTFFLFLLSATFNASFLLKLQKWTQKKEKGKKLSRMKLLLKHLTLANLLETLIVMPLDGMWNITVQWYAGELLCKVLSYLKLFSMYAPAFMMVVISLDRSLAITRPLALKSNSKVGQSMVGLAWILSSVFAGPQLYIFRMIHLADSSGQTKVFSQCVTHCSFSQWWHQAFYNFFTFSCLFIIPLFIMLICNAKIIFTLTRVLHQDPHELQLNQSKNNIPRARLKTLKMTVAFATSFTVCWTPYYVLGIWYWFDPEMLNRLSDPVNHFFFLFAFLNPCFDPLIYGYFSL
Chain of Muscarinic acetylcholine receptor M1 (Homo sapiens) (P11229 whole entry, looked up): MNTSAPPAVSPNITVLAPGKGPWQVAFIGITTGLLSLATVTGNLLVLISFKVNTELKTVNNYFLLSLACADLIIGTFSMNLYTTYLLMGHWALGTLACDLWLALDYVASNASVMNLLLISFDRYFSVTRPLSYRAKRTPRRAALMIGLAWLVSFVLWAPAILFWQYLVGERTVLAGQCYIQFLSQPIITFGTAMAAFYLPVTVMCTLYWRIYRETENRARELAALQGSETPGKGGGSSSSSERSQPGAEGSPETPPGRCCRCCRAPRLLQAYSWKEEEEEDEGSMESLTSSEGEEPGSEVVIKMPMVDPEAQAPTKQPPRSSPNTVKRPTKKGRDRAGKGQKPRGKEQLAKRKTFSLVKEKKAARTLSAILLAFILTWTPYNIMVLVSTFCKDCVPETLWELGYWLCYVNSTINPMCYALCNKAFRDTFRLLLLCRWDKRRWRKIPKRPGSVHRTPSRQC
Chain of D(2) dopamine receptor (Homo sapiens) (P14416 whole entry, looked up): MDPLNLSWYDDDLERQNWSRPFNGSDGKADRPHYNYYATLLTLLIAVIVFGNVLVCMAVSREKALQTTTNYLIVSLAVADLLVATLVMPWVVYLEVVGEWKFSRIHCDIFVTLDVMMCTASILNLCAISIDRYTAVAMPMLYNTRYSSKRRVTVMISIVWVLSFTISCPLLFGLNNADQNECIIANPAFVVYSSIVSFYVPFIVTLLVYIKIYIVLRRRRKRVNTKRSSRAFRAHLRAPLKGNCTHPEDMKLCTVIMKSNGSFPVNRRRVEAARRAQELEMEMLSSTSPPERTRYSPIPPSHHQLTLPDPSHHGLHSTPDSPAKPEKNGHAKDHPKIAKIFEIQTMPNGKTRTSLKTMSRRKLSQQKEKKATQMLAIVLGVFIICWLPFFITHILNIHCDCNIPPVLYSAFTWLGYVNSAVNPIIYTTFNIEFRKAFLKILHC
Chain of 5-hydroxytryptamine receptor 2A (Homo sapiens) (P28223 whole entry, looked up): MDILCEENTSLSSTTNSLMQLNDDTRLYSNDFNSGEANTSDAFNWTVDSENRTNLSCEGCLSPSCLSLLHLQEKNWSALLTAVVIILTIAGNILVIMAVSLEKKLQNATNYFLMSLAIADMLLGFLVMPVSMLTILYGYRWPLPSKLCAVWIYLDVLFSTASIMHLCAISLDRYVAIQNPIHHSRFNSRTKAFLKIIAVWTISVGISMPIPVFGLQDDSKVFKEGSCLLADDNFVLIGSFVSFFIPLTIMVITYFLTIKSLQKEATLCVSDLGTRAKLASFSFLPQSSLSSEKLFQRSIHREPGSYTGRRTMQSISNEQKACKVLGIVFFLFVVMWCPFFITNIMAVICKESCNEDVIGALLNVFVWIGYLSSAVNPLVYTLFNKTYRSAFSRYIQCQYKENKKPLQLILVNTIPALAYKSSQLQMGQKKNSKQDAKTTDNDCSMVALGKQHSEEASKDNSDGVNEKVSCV
Chain of Beta-2 adrenergic receptor (Homo sapiens) (P07550 whole entry, looked up): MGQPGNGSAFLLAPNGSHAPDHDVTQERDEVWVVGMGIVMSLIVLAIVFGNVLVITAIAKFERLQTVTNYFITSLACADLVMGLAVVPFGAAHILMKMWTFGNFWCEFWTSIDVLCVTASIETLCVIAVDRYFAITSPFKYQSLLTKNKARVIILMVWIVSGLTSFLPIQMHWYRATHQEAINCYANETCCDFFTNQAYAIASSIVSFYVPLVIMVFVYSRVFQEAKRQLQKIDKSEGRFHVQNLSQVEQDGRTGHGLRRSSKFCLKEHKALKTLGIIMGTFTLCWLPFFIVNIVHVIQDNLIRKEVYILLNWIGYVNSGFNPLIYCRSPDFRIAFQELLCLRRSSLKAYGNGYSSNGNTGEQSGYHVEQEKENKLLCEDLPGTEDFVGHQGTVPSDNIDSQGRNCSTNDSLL

Cc1ccnc(N)c1
inactive: Potency [1] | Potency [2] | Potency [3] | Potency [4] | Potency [5] | Potency [6] | Potency [7] | Potency [8] | Potency [9] | Potency [10] | Potency [11] | Potency [12] | Potency [13] | Potency [14] | Potency [15] | Potency [16]

NC(=O)NC(=O)Cc1ccccc1
inactive: Potency [1] | Potency [2] | Potency [3] | Potency [4] | Potency [17] | Potency [5] | Potency [7] | Potency [12] | Potency [13] | Potency [14] | Potency [18] | Potency [15] | Potency [16]

Nc1ccc(C(=O)O)c(O)c1
inactive: Potency [1] | Potency [2] | Potency [3] | Potency [4] | Potency [17] | Potency [19] | Potency [5] | Potency [7] | Potency [12] | Potency [13] | Potency [14] | Potency [15] | Potency [16]

CN1CCC(=C2c3ccccc3CCc3sccc32)CC1
inactive: Potency [1] | Potency [2] | Potency [3] | Potency [4] | Potency [17] | Potency [19] | Potency [7] | Potency [11] | Potency [12] | Potency [15]
active: Potency [8] 11.6 nM | Potency [10] 14.5 nM | Potency [16] 11900 nM

CN(C)C/C=C(/c1ccc(Br)cc1)c1cccnc1
inactive: Potency [1] | Potency [2] | Potency [3] | Potency [4] | Potency [17] | Potency [19] | Potency [6] | Potency [7] | Potency [8] | Potency [10] | Potency [11] | Potency [13] | Potency [18]

COc1cc(OC)cc(OC)c1
inactive: Potency [1] | Potency [2] | Potency [3] | Potency [4] | Potency [17] | Potency [19] | Potency [6] | Potency [7] | Potency [8] | Potency [9] | Potency [10] | Potency [11] | Potency [12] | Potency [13] | Potency [14] | Potency [18] | Potency [15] | Potency [16]

CCCCC/C=C/CC(=O)OC
inactive: Potency [1] | Potency [2] | Potency [3] | Potency [4] | Potency [17] | Potency [19] | Potency [5] | Potency [7] | Potency [9] | Potency [11] | Potency [12] | Potency [15] | Potency [16]

CC(C)(C)NCC(O)COc1cccc2c1CCC(=O)N2 (stereo unspecified)
inactive: Potency [1] | Potency [2] | Potency [3] | Potency [4] | Potency [19] | Potency [5] | Potency [7] | Potency [9] | Potency [10] | Potency [11] | Potency [12] | Potency [13] | Potency [16]

O=C(OCC1(COC(=O)c2cccnc2)CCCC(COC(=O)c2cccnc2)(COC(=O)c2cccnc2)C1O)c1cccnc1
inactive: Potency [1] | Potency [2] | Potency [3] | Potency [4] | Potency [17] | Potency [5] | Potency [7] | Potency [8] | Potency [9] | Potency [10] | Potency [11] | Potency [14] | Potency [15]

Nc1nc(-c2ccccc2)c(Br)c(=O)[nH]1
inactive: Potency [1] | Potency [2] | Potency [3] | Potency [4] | Potency [17] | Potency [19] | Potency [7] | Potency [8] | Potency [9] | Potency [10] | Potency [11] | Potency [12] | Potency [18] | Potency [15] | Potency [16]

N#CSCC(=O)O
inactive: Potency [1] | Potency [2] | Potency [3] | Potency [4] | Potency [19] | Potency [5] | Potency [6] | Potency [7] | Potency [8] | Potency [10] | Potency [11] | Potency [12] | Potency [13] | Potency [16]

CC(C)Cn1cnc2c(N)nc3ccccc3c21
inactive: activity change, negative = cytotoxicity [1] -5.63% [at 19 µM] | activity, positive = activation [2] 7.96% [at 19 µM] | activity change [3] -1.43% [at 11.8 µM, hits give high values] | activation [4] 13.5% [at 13.5 µM] | activation [17] -0.62% [at 13.6 µM] | activity change, negative = cytotoxicity [5] -0.545% [at 13.5 µM] | activation [12] 3.84% [at 19 µM] | activity change, negative = inhibition [13] 2.85% [at 18.9 µM] | activity change, negative = inhibition [14] -12.1% [at 19 µM]

CCO[Si](OCC)(OCC)OCC
inactive: Potency [1] | Potency [2] | Potency [3] | Potency [4] | Potency [19] | Potency [5] | Potency [6] | Potency [8] | Potency [9] | Potency [10] | Potency [11] | Potency [12] | Potency [13] | Potency [14] | Potency [15] | Potency [16]

c1cnc2c(n1)CCCC2
inactive: Potency [1] | Potency [2] | Potency [3] | Potency [4] | Potency [17] | Potency [19] | Potency [6] | Potency [7] | Potency [9] | Potency [10] | Potency [11] | Potency [12] | Potency [13] | Potency [14] | Potency [18] | Potency [15] | Potency [16]

Oc1ccc(Oc2ccccc2)cc1
inactive: Potency [1] | Potency [2] | Potency [3] | Potency [4] | Potency [17] | Potency [6] | Potency [8] | Potency [10] | Potency [11] | Potency [12] | Potency [14] | Potency [18] | Potency [15] | Potency [16]

CCCCCCCCCCCCCOP(=O)(O)O
inactive: Potency [1] | Potency [2] | Potency [3] | Potency [4] | Potency [17] | Potency [19] | Potency [8] | Potency [9] | Potency [10] | Potency [12] | Potency [13] | Potency [14] | Potency [15] | Potency [16]

O=NN(CCCl)C(=O)NC1CCCCC1
inactive: Potency [1] | Potency [2] | Potency [3] | Potency [4] | Potency [17] | Potency [19] | Potency [5] | Potency [7] | Potency [12] | Potency [14] | Potency [18] | Potency [16]
